Only some compounds are listed: those with a hit (about 9.4% of all), similar ones and a draw of the others.
ELG1 genotoxic: qHTS screen for small molecules that induce genotoxicity in human embryonic kidney (HEK293T) cells expressing luciferase-tagged ELG1. HEK293T ELG1-luciferase reporter, luminescence, 16 h. Potency, µM (titrated, usually from 46 µM), inactives show at the highest dose activity change, positive = activation, most hits filed as activators. actives 1.3% (n = 330,000). AID 504466, 2011; note: % of control where 0% means no effect; nearly all actives have a fitted effect of over 60% in size
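Reporter readout depends on ELG1 protein level, which increases with genetic stress. After 16 hr compound exposure at 37 °C, luciferase activity was quantified using ONE-Glo.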
ELG1 repair inh: qHTS screen for small molecules that inhibit ELG1-dependent DNA repair in human embryonic kidney (HEK293T) cells expressing luciferase-tagged ELG1 | HEK293T ELG1-luciferase reporter, luminescence, 16 h; DNA damage induced by 5-fluorouridine | Potency, µM (highest dose often 46.1 µM), for inactives: top-dose activity change, negative = inhibition, actives largely listed as inhibitors | actives 2.3% (n = 330,000); note: % is set by controls: 0 for no effect and ±100 for the full control effect; nearly all actives have a fitted effect of over 55% in size
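HEK293T cells expressing luciferase-tagged ELG1 (2,000/well) received 5-Fluorouridine plus compound or DMSO for 16 hr at 37 °C. Luciferase was read by ONE-Glo luminescence after 30 min at room temperature.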
SMN2 splice enh: qHTS Assay for Enhancers of SMN2 Splice Variant Expression; HEK293 SMN2-luciferase splicing reporter, luminescence, 30-36 h; Potency, µM (highest dose often 46.1 µM), inactives show at the highest dose activity change, positive = activation, actives largely listed as activators; actives 2.8% (n = 210,000); note: % of control where 0% means no effect; nearly all actives have a fitted effect of over 55% in size
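qHTS luciferase splicing reporter: luminescence rises when SMN2 exon 7 is included in transfected HEK293 cells. Compound exposure lasted 30-36 h at 37C, with 4.5 mM final sodium butyrate as control, followed by a ONE-Glo read.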
Rab9 promoter act: qHTS Assay for Rab9 Promoter Activators; actives 2.8% (n = 320,000); Huh7 Rab9 promoter-luciferase reporter, luminescence, 24 h; Potency, µM (highest dose often 9.22 µM), without a hit: top-dose activation, negative = inhibition, actives largely listed as activators; note: % of control where 0% means no effect; nearly all actives have a fitted effect of over 60% in size
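Promoter activation is measured as luciferase luminescence in Huh7 cells stably transfected with a Rab9 promoter–luciferase construct, following 24 h compound exposure at 37 °C and 10 min reagent incubation at ambient temperature.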
FLuc counter: qHTS profiling assay for firefly luciferase inhibitor/activator using purifed enzyme and Km concentrations of substrates (counterscreen for miR-21 project). Luciferin 4-monooxygenase (Photinus pyralis), P08659. purified FLuc, Km substrates, luminescence inhibition. Potency, µM (highest dose often 57.5 µM), without a hit: at the top dose activity change, negative = inhibition, hits mostly inhibitors. actives 6.9% (n = 360,000);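 note: plate controls were vehicle for no effect and reference inhibitor for full effect; nearly all actives have a fitted effect of over 55% in size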
Target sequence (P08659 whole entry, looked up): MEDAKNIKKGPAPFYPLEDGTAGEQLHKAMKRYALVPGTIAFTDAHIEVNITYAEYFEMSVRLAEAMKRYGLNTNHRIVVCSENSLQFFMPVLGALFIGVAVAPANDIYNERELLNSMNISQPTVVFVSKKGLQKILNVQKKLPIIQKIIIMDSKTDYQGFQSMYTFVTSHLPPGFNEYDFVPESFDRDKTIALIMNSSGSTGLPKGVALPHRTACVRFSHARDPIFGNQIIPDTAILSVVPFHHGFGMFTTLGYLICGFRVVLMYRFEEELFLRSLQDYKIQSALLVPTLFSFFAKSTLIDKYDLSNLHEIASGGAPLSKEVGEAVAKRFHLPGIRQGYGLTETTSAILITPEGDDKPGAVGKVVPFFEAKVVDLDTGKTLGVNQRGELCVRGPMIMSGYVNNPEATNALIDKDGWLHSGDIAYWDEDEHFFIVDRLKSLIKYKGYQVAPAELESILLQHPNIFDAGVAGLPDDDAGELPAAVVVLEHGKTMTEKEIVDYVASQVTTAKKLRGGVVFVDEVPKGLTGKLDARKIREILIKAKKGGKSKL
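Purified P. pyralis luciferase, 10 nM final, with Km-level 10 uM D-luciferin and 10 uM ATP in 50 mM Tris acetate pH 7.5, 10 mM Mg acetate, 0.01% Tween-20, 0.05% BSA; 6-point qHTS titration about 60 µM downward; luminescence read.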
NPC1 promoter act: qHTS Assay for NPC1 Promoter Activators. Huh7 NPC1 promoter luciferase reporter, 24 h. Potency, µM (top dose mostly 9.22 µM), for inactives: at the top dose activation, hits mostly activators. actives 2.4% (n = 320,000). AID 485313, 2010; note: % of control where 0% means no effect; nearly all actives have a fitted effect of over 60% in size
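Stably transfected Huh7 (NPC1 promoter→luciferase), 1500 cells/well in Opti-MEM + 10% FBS, 2 h settle, then compound 24 h at 37 °C. Luminescence after 10 min with Amplite reagent.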
* = called active by the depositor; ? = inconclusive; · = no result shown; [ ] = dose if it differs, or a comment. Calls come from the whole dose curve; as a rule, active = well fitted curve in the direction sought with a large enough effect; inconclusive = small, poorly fitted or top-dose-only effect, or another doubt; inactive = no such curve, though single readings can be large; an effect the other way counts as inactive or inconclusive. Potency is the fitted concentration of half-maximal effect.

SMILES	ELG1 genotoxic	ELG1 repair inh	SMN2 splice enh	Rab9 promoter act	FLuc counter	NPC1 promoter act
CC(C)C(=O)Nc1nnc2n1CCS2	·	·	·	·	0%	·
COc1ccc(CCN2C(=O)C(Oc3ccccc3C)C2c2ccc3c(c2)OCO3)cc1 (configuration not stated)	-10%	16µM*	-20%	-1%	2%	2%
CC(=O)Nc1ccc(S(=O)(=O)Nc2cccc(-c3ccc(N4CCC(C)CC4)nn3)c2)cc1	·	·	·	·	0.54µM*	·
COc1ccc(NC(=O)c2cc(C)n(Cc3cccs3)c2C)cc1	?	?	·	0.32µM*	0.85µM*	0.56µM*
CCc1nnc(NC(=O)c2nc(SCc3ccc(F)cc3)ncc2Cl)s1	·	·	2%	·	12µM*	·
CCC(C(=O)N1CCN(c2ccccc2)CC1)n1c(C)c2cnn(-c3ccccc3)c(=O)c2c1C (configuration not stated)	·	·	-2%	·	1%	·
O=C(CC1Sc2ccccc2NC1=O)Nc1cccc(C(F)(F)F)c1 (configuration not stated)	·	·	·	·	1%	·
COc1ccc(-c2csc(C)n2)cc1	20%	?	-5%	11%	19µM*	12%
O=C(NC(=S)Nc1ccc(N2CCOCC2)c(Cl)c1)C(c1ccccc1)c1ccccc1	-3%	-29%	3%	3%	9%	-1%
COc1cc(NC(=O)CNC(=O)Cn2c(C)cc3ccccc3c2=O)cc(OC)c1OC	-9%	-10%	·	0%	0%	-2%
Oc1c(C(Nc2nccs2)c2ccc(C(F)(F)F)cc2)ccc2cccnc12 (configuration not stated)	?	2.6µM*	·	-23%	-5%	-19%
CCOC(=O)c1c(C)oc2c1c1c(c3ccccc32)OCN(CCCC(=O)O)C1	?	?	·	?	19µM*	?
COc1ccc2nc(N3C(=O)CNC3=S)sc2c1	21µM*	?	·	1.3µM*	2.4µM*	3.5µM*
O=C(CSCn1nnc2c(=O)[nH]c(Cc3ccc(F)cc3)nc21)Nc1cccc(C(F)(F)F)c1	·	·	-1%	·	-6%	·
Cc1c(C(=O)N2C[C@@H](C)O[C@@H](C)C2)oc2c(F)cccc12	?	?	·	?	15µM*	?
COc1ccc(NC(=O)CSc2c(C(C)C)cnc3c2c(=O)n(C)c(=O)n3C)c(OC)c1	·	·	·	·	0%	·
O=C(/C=C/c1ccco1)c1ccccc1O	?	?	·	-4%	11µM*	-4%
Cc1nc(-c2ccc(F)cc2)sc1CCNC(=O)c1cccs1	·	·	·	·	-16%	·
C/C(=N\Nc1nc2ccccc2[nH]1)c1cc2ccccc2o1	?	?	13µM*	?	2.4µM*	16%
Cc1ccnc(NC(=O)CNC(=O)c2ccc3ccccc3c2)c1	21µM*	?	·	-2%	?	0%
Cc1ccc(N=Nc2c(N)n(-c3ccccc3)[nH]c2=O)cc1	?	?	?	?	4.8µM*	?
CCOC(=O)C(C(=O)OCC)N(C#N)c1nc(OC)nc(N(C)C)n1	0%	0%	3.2µM*	-4%	3%	-2%
C=CCNC(=O)c1ccc(-c2nc(-c3ccccc3)cs2)cc1	14%	?	5.6µM*	0.89µM*	?	?
COc1cccc(NC(=O)C2CCN(S(=O)(=O)c3c(C)noc3/C=C/c3cccs3)CC2)c1	·	·	-27%	·	-6%	·
Nc1nc(-c2ccccn2)nc(N)c1Cc1c(F)cccc1Cl	20%	?	-42%	-23%	27µM*	-42%
SMILES	ELG1 genotoxic	ELG1 repair inh	SMN2 splice enh	Rab9 promoter act	FLuc counter	NPC1 promoter act
CCOC(=O)c1ccccc1NC(=O)NCc1c(-n2cccc2)sc2c1CCCC2	·	·	·	·	-14%	·
Cc1nc(-c2cccc(C(F)(F)F)c2)sc1C(=O)O	?	?	?	15%	?	18%
O=C(Nc1csc([N+](=O)[O-])c1)Nc1ccccc1Cl	-6%	-13%	·	15%	17µM*	14%
CN(c1ccccc1)S(=O)(=O)c1nnc(NC(=O)c2ccco2)s1	0%	1%	·	1%	-21%	1%
CC(C)Cc1cc(C(=O)Nc2c(F)cc(F)cc2Br)no1	?	?	12%	3%	?	-6%
Cc1cc(/C=N/NC(N)=O)c(C)n1-c1ccc(F)cc1	4%	-5%	-28%	-1%	-10%	0%
CC1CCc2c(nc3sc4c(c3c2N)CCCC4)C1 (configuration not stated)	2%	?	?	?	4.8µM*	?
CS(=O)(=O)N(CC(=O)N1CCN(c2cccc(Cl)c2)CC1)C1CCCCC1	-8%	-7%	-20%	-6%	-2%	0%
Cc1ccc(NC(=O)C2=C(O)CCn3c2nc2ccccc23)cc1	1%	-10%	-16%	8%	12µM*	17%
Cc1ccc2oc(C(=O)N3CCN(c4cccc(C)n4)CC3)c(C)c2c1	10%	?	·	21%	?	6%
COc1cccc(-c2cc3nc(-c4ccccc4)cc(N4CCCC(O)C4)n3n2)c1 (configuration not stated)	-11%	16µM*	·	0%	-15%	-5%
O=S(=O)(O)c1cc(O)c2c(O)c(N=Nc3cc(Cl)ccc3O)c(S(=O)(=O)O)cc2c1	-4%	?	·	-10%	21µM*	-7%
CCC(C(=O)OC)n1cnc2c(nnn2-c2ccc(F)cc2)c1=O (configuration not stated)	4%	7%	·	2%	-2%	0%
COc1ccc(Nc2ncnc3scc(-c4ccc(F)cc4)c23)cc1	·	·	·	·	-9%	·
Cc1cc(C)n(C(=O)COc2ccc([N+](=O)[O-])cc2)n1	-1%	7%	15%	-4%	2%	-1%
COc1ccc(N/C=C/C(=O)c2ccc(Cl)cc2)cc1	3.7µM*	?	4.5µM*	0.71µM*	0.6µM*	0.79µM*
COc1cccc(CC(=O)Nc2ccc3c(c2)CCC3)c1	9%	-17%	·	7%	?	1%
O=C(/C=C/c1ccccc1Cl)NC1CCS(=O)(=O)C1 (configuration not stated)	5%	6%	·	-4%	-2%	-3%
CCn1cc(CN2CCCC(C(=O)Nc3ccc(-c4nc5ccccc5[nH]4)cc3)C2)c(C)n1 (configuration not stated)	-5%	20%	·	25%	?	12%

Screening data (PubChem)
